Assay outcomes (PubChem)
This is a sample that favours compounds with a hit; in the whole collection about 2.3% have one here.
V-ATPase pH – regulators of yeast V-ATPase proton transport; S. cerevisiae, pHLuorin cytosolic pH fluorescence; 350,000 tested, 0.37% active; AID 504577; response, % at 10 µM; in the data active = response mostly above about 7.3%, no sharp cut-off; inactive = mostly below about 5.4%; note: actives read high
ADAM10 inh – ADAM10 inhibition, QFRET primary screen. O14672. recombinant ADAM10, EDANS/DABCYL FRET peptide cleavage, 3 h. inhibition, % at 7 µM. 370,000 tested, 0.62% active. AID 720582;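 active = inhibition above a per-campaign cutoff equal to the mean of compounds falling between control-based bounds plus 3 SD, cut at about 20% in these data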;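 note: 0% = DMSO wells while the 100% control is not disclosed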
proKLK7 act – activators of human kallikrein-7 zymogen; purified proKLK7, EDANS-DABCYL substrate fluorescence; 100% is mature enzyme control, 0% vehicle; activation, % at 7 µM; 370,000 tested, 0.9% active; AID 652039;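 active = activation above the mean of all tested compounds plus 3 SD, computed per campaign excluding outliers beyond control limits, cut at about 13% in these data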
Target sequence (P49862 whole entry, looked up): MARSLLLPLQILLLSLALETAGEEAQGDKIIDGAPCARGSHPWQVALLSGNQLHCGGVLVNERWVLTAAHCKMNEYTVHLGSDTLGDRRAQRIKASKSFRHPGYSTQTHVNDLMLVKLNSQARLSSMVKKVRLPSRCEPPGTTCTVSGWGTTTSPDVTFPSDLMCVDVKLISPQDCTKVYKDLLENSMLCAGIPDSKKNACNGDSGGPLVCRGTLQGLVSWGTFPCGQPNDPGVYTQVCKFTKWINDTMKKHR
ADAM17 inh – inhibits human ADAM17; inhibition, % at 6.95 µM; recombinant ADAM17, EDANS/DABCYL FRET peptide cleavage; 370,000 tested, 0.83% active;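 active = inhibition above the mean of compounds lying between control limits plus 3 SD, set per campaign, cut at about 8.5% in these data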;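 note: 0% = DMSO-only wells as the low control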
proKLK7 act conf – confirmation of human kallikrein-7 zymogen activators. activation, % at 7 µM. 3,200 tested, 68% active. purified proKLK7, EDANS-DABCYL substrate fluorescence; scaled: vehicle 0, mature enzyme 100. shares compounds with proKLK7 act;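 active = activation, as change over the incubation, above the mean of all tested compounds plus 3 SD, cut at about 13% in these data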
EDANS interfere – optically interferes with EDANS-DABCYL signal, flagging KLK7 hits. EDANS-DABCYL substrate fluorescence interference, no enzyme, 4 h; solvent 0%, active enzyme control 100%. shares compounds with proKLK7 act. activation, % at 7 µM. 3,200 tested, 80% active;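 active = activation above the all-compound mean plus 3 SD, ignoring values outside control-based bounds, cut at about 4.8% in these data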;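 note: value is the 4 h activation minus the activation read at time zero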
EDANS interf – EDANS fluorescence interference in dose response, no enzyme; shares compounds with proKLK7 act; EDANS-DABCYL peptide fluorescence interference; EC50, µM; 250 tested, 20% active; AID 720493;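 active = compounds that raise the fluorescence signal in this interference counterscreen, with EC50 at or below 10 µM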;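 note: intact quenched peptide substrate alone read at 355 nm excitation and 520 nm emission; signal is fluorescence gain from T0 to T4 after four hours at room temperature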
Starred values were filed as active, the others as inactive; i = inactive; nt = not tested or not shown; ! = not active in a repeat.

SMILES	V-ATPase pH	ADAM10 inh	proKLK7 act	ADAM17 inh	proKLK7 act conf	EDANS interfere	others
FC(F)(F)c1nc2nc(Cl)c(Cl)nc2n1CCCN1CCOCC1	2	i	25*	-286	2	2
Cc1ccc(CN2C(=O)c3ccccc3NC2c2ccccn2)cc1 (stereo unspecified)	-1	i	4	-212	nt	nt
C=CCn1c(N)c(C(=O)OC(C)(C)C)c2nc3ccccc3nc21	-4	i	46*	i	80*	71*
Cc1cc2c(cc1S(=O)(=O)NCc1ccccc1)n(C)c(=O)c(=O)n2C	-3	-70	0	-13	nt	nt
CC(C)C[C@H](NC(=O)c1[nH]cnc1C(=O)N[C@@H](Cc1ccccc1)C(=O)OCc1ccccc1)C(=O)OCc1ccccc1	2	15	0	3	nt	nt
C[C@H](O)[C@@H]1C(=O)N2CCc3c([nH]c4ccccc34)[C@@H]2C[C@@H]1N(C)S(=O)(=O)c1ccccc1	4	i	59*	i	43*	37*	EDANS interf=7.5*
COC(=O)[C@]12C[C@H](CC(=O)NCCCCc3ccccc3)C(=O)N(Cc3ccco3)C1=C[C@H](C1CCCC1)O[C@@H]2C	nt	16	0	1	nt	nt
N=c1c(C(=O)NCc2ccc(F)cc2)cc2c(=O)n3ccccc3nc2n1CC1CCCO1 (stereo unspecified)	-2	i	21*	i	-59	-54
O=C1/C(=C\c2cccs2)N=C(c2cccs2)N1Nc1ccccc1	-13	14	1	2	nt	nt
COc1ccc(OC)c(/C=C/C(=O)N(C)CC(=O)Nc2ccc(C)cc2)c1	2	i	27*	-362	64*	68*
COc1ccc(CCNC(=O)COC(=O)/C=C/c2cc(OC)ccc2OC)cc1	3	-112	11	-41	nt	nt
CC(C)(C)NC(=O)C(c1cc2ccccc2o1)n1c(-c2ccc(-c3ccccc3)cc2)nc2ccccc21 (stereo unspecified)	nt	-265	25*	-48	-73	-39
CCCCCCCC(=O)N[C@H]1CC[C@@]23CCCN2C(=O)CCC[C@H]3[C@H]1C	nt	4	nt	2	nt	nt
CC(C)c1ccc(NC(=O)OC2CCC23CCC(c2ccccc2)CC3)cc1 (stereo unspecified)	nt	-6	nt	-5	nt	nt
CCC[C@@H](NS(=O)(=O)c1ccc(C)cc1)C(=O)Oc1ccc2c3c(c(=O)oc2c1)CCC3	-4	i	42*	i	631*	536*
C[C@H](O)[C@@H]1C(=O)N2CCc3c([nH]c4ccccc34)[C@@H]2C[C@@H]1N(C)C(=O)c1cc(Cl)cc(Cl)c1	nt	-362	47*	-83	15*	12*	EDANS interf=>23
N#Cc1cc2c(=O)n3ccccc3nc2n(CCCN2CCOCC2)c1=O	-59	i	48*	i	44*	40*
COC(=O)c1cc2c(c3c4ccccc4n(S(C)(=O)=O)c13)C(=O)N(Cc1ccccc1)C2	nt	-14	-2	-4	nt	nt
CCSC1=C(C#N)C(c2cccs2)C(C(=O)OC)=C(C)N1 (stereo unspecified)	6	-10	0	-8	nt	nt
CCNC(=O)COC(=O)c1cc(-c2ccco2)nc2ccccc12	0	-456	121*	-157	17*	19*
O=C(C1CCCN1S(=O)(=O)c1cccc2ccccc12)N1CCN(c2ccccc2)CC1 (stereo unspecified)	nt	0	0	1	nt	nt
Cc1ccc2c(CN3CCCCC3)cc(=O)oc2c1C	2	0	0	-3	nt	nt
COc1cc2c(cc1OC)C(COc1ccc([N+](=O)[O-])cc1)NCC2 (stereo unspecified)	0	-172	14*	-44	0	-1
COC(=O)C1=C(C)NC(=S)NC1c1ccc(Br)cc1 (stereo unspecified)	nt	2	0	-1	nt	nt
c1ccc(-c2ccc(-c3ccccn3)s2)nc1	-2	i	15*	i	-19	-7
SMILES	V-ATPase pH	ADAM10 inh	proKLK7 act	ADAM17 inh	proKLK7 act conf	EDANS interfere	others
CNCCOc1nc(N2CCOCC2)nc(C)c1[N+](=O)[O-]	6	1	0	2	nt	nt
CCOC(=O)c1c(-c2ccccc2)oc2ccc(OC(C)C(=O)O)cc12 (stereo unspecified)	2	i	36*	-376	6	-15
COC(=O)C1CN(Cc2ccc(F)cc2)CCS(=O)(=O)N1Cc1cn(Cc2ccc(F)cc2)nn1 (stereo unspecified)	nt	-3	0	-4	nt	nt
COc1ccc(/C=C/C(O)=C2/C(=O)NC3(C)CC2c2ccccc2O3)c(OC)c1OC (stereo unspecified)	-3	-1	15*	-1	15*	10*	EDANS interf=>70
c1ccc(-c2nc(N3CCNCC3)nc3ccccc23)cc1	5	-490	69*	-153	18*	19*
CC[C@]12c3[nH]c4cc(-c5ccco5)ccc4c3CCN1C(=O)[C@@H](CC(=O)NCCc1ccccn1)C[C@@H]2C(=O)N1CCN(C(=O)C2CC2)CC1	5	i	137*	-180	104*	124*
O=C(O)c1c2c(nc3ccccc13)/C(=C/c1ccc(O)cc1)CC2	1	-93	28*	-25	68*	70*
OC1c2cc(Cl)cc(Cl)c2N=C2CCCN21 (stereo unspecified)	nt	-441	15*	-122	18*	11*	EDANS interf=i
CCc1ccc(C2=CC(c3cc(Br)ccc3F)n3ncnc3N2)cc1 (stereo unspecified)	-5	-264	13*	-103	4	4.9*
CC(=O)c1ccc(NC(=O)CSc2nnc(-c3ccco3)c(-c3ccco3)n2)cc1	1	-6	0	-1	nt	nt
COCC(=O)N1CCC(C(=O)NC2CCCc3ccccc32)CC1 (stereo unspecified)	nt	0	0	1	nt	nt
COc1ccc2c(c1)[C@@]1(NCCc3c1[nH]c1ccc(OC)cc31)C(=O)N2C	nt	7	0	-2	nt	nt
COC(=O)C1=CN(C)C=C(C(=O)OC)C1c1ccccc1Cl	-4	i	24*	-415	76*	77*
CCC(C)N(Cc1ccc(OC)cc1OC)S(=O)(=O)c1cc(Br)ccc1Br (stereo unspecified)	nt	-9	0	3	nt	nt
CCC1(C)Cc2ccccc2-c2nc(NCCO)[nH]c(=O)c21 (stereo unspecified)	-3	i	23*	i	-24	-31
CCOC(=O)c1c(-c2ccccc2)oc2ccc(OCC(=O)NNC(=O)CCCC(=O)O)cc12	2	i	13*	-434	-24	-37
CC[C@H](C)/C=C(C)/C=C/c1cc2c(cn1)C(=O)[C@@](C)(OC(C)=O)C(O)=C2Cl	nt	-231	86*	-61	108*	123*
O=C(Nc1nc(-c2ccccc2)cs1)c1ccccc1NS(=O)(=O)c1ccc(F)cc1	-1	-204	-1	-102	nt	nt
Cc1ccc(S(=O)(=O)NC(C(=O)Oc2ccc3ccc(=O)oc3c2)c2ccccc2)cc1 (stereo unspecified)	-1	i	63*	i	329*	377*
COCc1cc(N2CCN(C(=O)OC(C)(C)C)C[C@H]2C)ccc1Br	nt	-3	0	4	nt	nt
c1ccc(COCCc2cn(Cc3ccccc3)c3ccccc23)cc1	nt	-8	0	-5	nt	nt
O=C(Nc1nccs1)c1cc(-c2ccco2)nc2ccccc12	5	-199	15*	-56	1	-2
Cc1cccn2c(=O)c(C=O)c(Cl)nc12	4	-28	92*	-12	16*	19*
CCN1CCN(c2nc(-c3ccccc3)c3ccccc3n2)CC1	3	i	28*	-202	-10	-6
O=C(C[C@H]1C[C@H](C(=O)N2CCCCC2)[C@@]2(CCc3ccccc3)c3[nH]c4cc(-c5ccco5)ccc4c3CCN2C1=O)NCCN1CCOCC1	2	-273	22*	-81	17*	5.7*	EDANS interf=8.6*
